Source: PubChem
The list is not random: actives were taken first. Their share in the collection is about 19%.
DT40 TDP1 CPT – DT40-hTDP1 cell growth loss with CPT | chicken DT40 Tdp1-/-;hTDP1 cells + 20 nM CPT, ATP luminescence, 48 h | Potency, µM (top dose mostly 46.2 µM), for inactives: at the highest dose activity change, negative = growth inhibition, usual class: inhibitors | AID 686979 | 420,000 tested, 12% active; further: potency means the concentration at half of the fitted maximal effect; nearly all actives have a fitted effect of over 55% in size
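Cell growth measured by CellTiter-Glo luminescence after a minimum 48 h, 37 C compound exposure with 20 nM CPT in Tdp1-knockout DT40 cells stably expressing hTDP1, seeded 400/well; qHTS titration format.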
HT1080 IDH1KD tx – toxicity to HT-1080 IDH1 knockdown cells (counter line); 360,000 tested, 2% active; Potency, µM (titrated, usually from 46.1 µM), for inactives: at the highest dose activity, negative = toxicity, most hits filed as cytotoxic; HT-1080 IDH1 knockdown viability, ATP luminescence, 48 h; AID 686971;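 further: potency means the concentration at half of the fitted maximal effect; 0% = DMSO wells and -100% = cell-free medium wells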
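Using the IDH1-knockdown HT-1080 line run in the same batch and compound series as the NT line, viability after 48 h at 37 °C was determined by CellTiter-Glo luminescence and expressed as % activity.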
HT1080-NT tox – kills 2HG-producing HT-1080-NT fibrosarcoma cells; Potency, µM (titrated, usually from 46.1 µM), for inactives: top-dose activity, negative = less viability, most hits filed as cytotoxic; HT-1080-NT fibrosarcoma viability, CellTiter-Glo ATP luminescence, 48 h; 360,000 tested, 1.6% active;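 further: NT is the 2HG producing partner of a matched IDH1 knockdown line; potency means the concentration at half of the fitted maximal effect; 0% = DMSO-treated cells and -100% = media-only wells without cells; nearly all actives have a fitted effect of over 55% in size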
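Fibrosarcoma NT cells, 750 per well in 5% FBS RPMI, were exposed to compound for 48 hours. Viability: CellTiter-Glo luminescence.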
IL-1B inflam inh – inhibitors of inflammasome signaling (IL-1 beta secretion); AID 743279; THP-1 LPS/ATP IL-1B secretion, AlphaLISA, 16 h; active compounds read low; 360,000 tested, 4.7% active; activity change, % at 57.5 µM; in the data active means activity change below about -50%; inconclusive means mostly about -30% to -49%
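Secreted IL-1B measured by AlphaLISA bead assay after 16 h compound exposure of THP-1 cells; compounds (final up to 57.5 uM) added 1 h before LPS (250 ng/mL) and ATP (1.25 mM) stimulation; lower signal means less secretion.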
DT40 TDP1 no CPT – qHTS for Inhibitors of human tyrosyl-DNA phosphodiesterase 1 (TDP1): qHTS in cells in absence of CPT | DT40 Tdp1-/- hTDP1 cells, no CPT, ATP luminescence, 48 h | Potency, µM (titrated, usually from 46.2 µM), for the others: at the top dose activity change, negative = growth inhibition, usual class: inhibitors | AID 686978, 2013 | 420,000 tested, 15% active; further: potency means the concentration at half of the fitted maximal effect; nearly all actives have a fitted effect of over 55% in size
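DT40 Tdp1-/-;hTDP1 cells, no CPT (DMSO vehicle only), 400 cells/well; compounds pin-transferred; ≥48 hr, 37 °C; CellTiter-Glo 30 min RT dark, luminescence read.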
Active calls of the source: *; ? = inconclusive; / = no result shown; [ ] = another dose, or the depositor's remark. Unless noted, the call rests on the fitted dose curve; in most records, active means well fitted curve in the direction sought with a large enough effect; inconclusive means small, poorly fitted or top-dose-only effect, or another doubt; inactive means no such curve, though single readings can be large; an effect the other way counts as inactive or inconclusive. Unless noted, on the % scale 0 is the no-effect control and ±100 the full control effect.

SMILES	DT40 TDP1 CPT	HT1080 IDH1KD tx	HT1080-NT tox	IL-1B inflam inh	DT40 TDP1 no CPT
COc1ccc(C2=CSC3=NNC4(CCCCC4)NN23)cc1	-2%	-2%	-3%	15	-13%
NC(Cc1ccccc1)c1csc(Nc2nccc(C(F)(F)F)n2)n1 (stereo not given)	16µM*	?	?	-12	21µM*
CN1C(=O)CSC1=S	-5%	11%	29%	14	8%
Cc1noc(C)c1COc1ccccc1C(=O)N1CCN(S(=O)(=O)c2ccccc2Br)CC1	16µM*	0%	-13%	27	21µM*
O=C(NCCCc1ccccc1)C1CCN(c2nnc(-n3cccc3)s2)CC1	?	-8%	-6%	5	?
O=C(CCNS(=O)(=O)c1ccc(Br)cc1)NC1CCN(Cc2ccccc2)CC1	?	-4%	-2%	?	13µM*
CCc1nc2ccc(C(=O)Nc3cc(-c4ccccc4)ccc3OC)cn2c1N(C=O)CCC(C)C	16µM*	?	-30%	-60*	15µM*
CN1CCN(C(=S)c2cn(CCOc3ccccc3F)c3ccccc23)CC1	?	-26%	-20%	-17	18µM*
CN(C)c1ncc2nc(-c3cc(F)cc(F)c3)c(=O)n(CCc3ccccc3)c2n1	-27%	/	/	/	-5%
O=C(NCc1nnc2n1CCN(C(=O)/C=C/c1ccccc1)CC2)c1cccc(F)c1	-5%	/	/	/	-12%
O=C(Nc1nnc([C@@H]2C[C@H](O)[C@@H](CO)O2)s1)Nc1ccccc1C(F)(F)F	-8%	16%	0%	-12	-15%
COC(=O)c1ccccc1NC(=O)c1cc(C)nc2c1c(C)nn2-c1ccc(C)cc1	0%	/	/	/	-5%
COc1ccc(CN2c3c(Br)cccc3C(=O)CS2(=O)=O)cc1	?	?	23µM*	-4	?
Cc1cc(NC(=O)C(C)SCC(=O)Nc2ccccc2C(C)(C)C)no1 (stereo not given)	?	9%	10%	19	15µM*
CCn1c(COc2cc(C)ccc2C(C)C)nnc1SCC(=O)Nc1nccs1	-24%	-1%	-1%	-11	-27%
COc1ccc(S(=O)(=O)N2CCC(N3CCN(Cc4ccccc4)C(=O)C3=O)CC2)cc1	-20%	/	/	/	-4%
COc1ccc(-c2nnc(SCc3nnc(-c4ccc(Cl)cc4)o3)n2-c2ccccc2)cc1	16µM*	-23%	-12%	-28	16µM*
CC(=O)CSc1nnc(-c2ccco2)n1-c1ccccc1	4%	-6%	-1%	15	-27%
COC(=O)c1ccc(Cn2nc(C)cc2C)cc1	-11%	0%	5%	-6	-7%
COc1cccc(CNC(=O)C2CCC(=O)N(C3CC3)C2)c1OC (stereo not given)	-1%	2%	1%	26	10%
COc1ccc(CCNC(=O)CSc2cccc3cccnc23)cc1OC	14%	0%	0%	-98*	-9%
Cc1ccc(C)c(N(CC(=O)NCc2ccco2)C(=O)CCC(=O)Nc2nccs2)c1	1%	13%	-2%	/	-29%
Cc1cccn2c(=O)c(/C=C(\C#N)C(N)=O)c(Oc3ccccc3)nc12	?	-1%	11%	0	?
CCC(=O)/C=C1/Sc2ccc(OC)cc2N1CCO	?	7%	12%	0	?
CCn1c(N2CCN(CC(=O)c3c(C)n(C)c4ccccc34)CC2)nc2c1c(=O)[nH]c(=O)n2C	?	-14%	-18%	-71*	?
SMILES	DT40 TDP1 CPT	HT1080 IDH1KD tx	HT1080-NT tox	IL-1B inflam inh	DT40 TDP1 no CPT
O=P(O)(O)C(O)(Cn1ccnc1)P(=O)(O)O	4%	/	/	/	-2%
CCNC(=O)C1CCCN(C(=O)c2ccc3ccccc3c2)CC1 (stereo not given)	-11%	?	2%	-14	-8%
Cc1cccc(OCCn2c(-c3ccco3)nc3ccccc32)c1	?	-10%	-3%	-2	?
Cc1ccc(-c2nn(-c3cccc([N+](=O)[O-])c3)c3c2cnc2ccc(F)cc23)cc1	10%	/	/	/	10%
CC(C)C(=O)Nc1ccc(NC(=O)c2cccc3c(Br)cccc23)cc1	16µM*	22%	18%	-8	?
Cn1c(=O)c2sccc2n2c(CCCC(=O)Nc3ccc(Oc4ccc(Cl)cc4)cc3)nnc12	?	/	/	/	18µM*
Cc1csc2nc(-c3cccc(NS(C)(=O)=O)c3)cn12	1%	/	/	/	-6%
N#Cc1cnn(-c2ccccc2)c1NC(=O)CN1CCN(c2ccccc2)CC1	?	16%	22%	37	23µM*
Cc1cccc(NC(=O)c2ccc3oc(=O)c(S(=O)(=O)c4ccc(F)cc4)cc3c2)c1C	-13%	/	/	/	?
CCS(=O)c1ccccc1C(=O)OC(C)C(=O)Nc1ccc(S(=O)(=O)N2CCCC2)cc1 (stereo not given)	13µM*	0%	7%	5	?
COc1ccc(N2C(=O)CCSC23C(=O)N(Cc2ccc(F)cc2)c2ccccc23)cc1Cl (stereo not given)	9.2µM*	/	/	/	8.2µM*
CCOc1cc(/C=C2/C(=N)N3C(=NC2=O)SN=C3S(C)(=O)=O)ccc1OS(=O)(=O)c1ccccc1	?	-2%	0%	-5	21µM*
Cn1c(=O)c2c(-c3ccccc3)n3c(c2n(C)c1=O)C(c1cccc([N+](=O)[O-])c1)Nc1ccccc1-3 (stereo not given)	13µM*	/	/	/	?
CCN1C(=O)c2ccccc2Sc2ccc(NC(=O)Nc3cccc([N+](=O)[O-])c3C)cc21	21µM*	/	/	/	?
COc1ccccc1NC(=O)Cn1c(=O)n(CC2CCC(C(=O)NCCc3ccccc3)CC2)c(=O)c2ccccc21 (stereo not given)	18µM*	/	/	/	?
CCN(CC(=O)Nc1ccc(N2CCOCC2)cc1)C(=O)c1ccc(C(F)(F)F)cc1	-9%	19%	?	-57*	-14%
NC(=O)CC(NC(=O)c1ccccc1)c1ccc(N2CCCCCCC2)c([N+](=O)[O-])c1 (stereo not given)	8.2µM*	0%	18%	6	9.2µM*
Cc1cccc(NC(=O)C(Cc2ccccc2)n2cccc2)c1 (stereo not given)	?	2%	4%	?	?
CC1CCN(S(=O)(=O)c2ccc(C(=O)Nc3nnc(C4CC4)o3)cc2)CC1	18µM*	?	-21%	60	?
CCN(CC)CCCN(Cc1cc2cc3c(cc2[nH]c1=O)OCCO3)C(=O)Nc1ccccc1	?	-14%	-9%	-18	?
O=C1[C@@H]2Cc3c([nH]c4ccccc34)C(c3ccccc3)N2C(=O)CN1C1CC1 (stereo not given in full)	?	-6%	-5%	?	?
